Compounds without any hit were thinned out: in the full panel of roughly 83,000, 20% have a hit.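 Each cell line was grown in a 96-well plate and treated with one concentration of compound for 48 hours. Values below 10 were considered active.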 Values without a mark were called inactive. Activity calls are given as the source filed them.

Here are results for 12 compounds from PubChem BioAssay (NCI).

Test systems include NCI-H23 lung; NCI-H226 lung; NCI-H322M lung; HOP-62 NSCLC; NCI-H460 lung; HOP-92 NSCLC; NCI-H522 lung; A549/ATCC NSCLC; 786-0 renal; COLO 205 colon.
Test in all cases: NCI-60 one-dose screen, 48 h (100 = growth as untreated, 0 = no growth, -100 = all killed)
Holding throughout (details): 10 µM unless noted

For the compound `O=C(Nc1ccccc1Cl)c1c[nH]c(=O)c(-c2ccc(N3CCCOC4(CC4)C3)cc2)c1`, the growth in the assay on NCI-H23 lung was 46.9%; with NCI-H226 lung it was 50.9%; in the assay with NCI-H322M lung, 78%; in the assay with HOP-62 NSCLC, 69.7%; with NCI-H460 lung, 63.8%; in the assay with HOP-92 NSCLC it was 70.4%. Besides, the growth is 53.6% in the assay with NCI-H522 lung, 57.8% in the assay with A549/ATCC NSCLC, 68.2% with 786-0 renal and 81.4% in the assay with COLO 205 colon.
Take `C=CCOc1ccc(/C(Cl)=N/N=C(\Cl)c2cc(OC)c(OC)c(OC)c2)cc1`: the growth with NCI-H23 lung was 64.9%; in the assay with NCI-H226 lung, 81.8%; in the assay on NCI-H322M lung it was 97.4%; with HOP-62 NSCLC it was 79.7%; in the assay with NCI-H460 lung, 48%; in the assay with HOP-92 NSCLC, 65.1%. Further, the growth in the assay with NCI-H522 lung is 37.9%; with A549/ATCC NSCLC, 59.5%; in the assay with 786-0 renal, 98.1%; with COLO 205 colon, 72.2%.
As to `CNCCCOc1c(Br)cc(CCNC(=O)/C(Cc2cc(Br)c(OC)c(Br)c2)=N/O)cc1Br`, the growth in the assay with NCI-H23 lung was -20.9% (active); with NCI-H226 lung it was 75.1%; in the assay on NCI-H322M lung, 21%; with HOP-62 NSCLC it was -7.84% (active); in the assay on NCI-H460 lung, -44.7% (active); with HOP-92 NSCLC, -6.24% (active). Moreover, the growth was -64% (active) in the assay on NCI-H522 lung, -16.7% (active) in the assay on A549/ATCC NSCLC, -80.8% (active) in the assay with 786-0 renal and -72% (active) in the assay on COLO 205 colon.
Consider `Cc1cn(-c2cc(C(=O)Nc3cccc(-n4ccc5c(NC(=O)c6ccccc6)nccc54)c3)cc(C(F)(F)F)c2)cn1`, for which the growth in the assay on NCI-H23 lung is 22.5%; in the assay with NCI-H226 lung it was 33.8%; in the assay with NCI-H322M lung, 32.9%; with HOP-62 NSCLC, 31.5%; with NCI-H460 lung it was -13.3% (active); with HOP-92 NSCLC, -6.29% (active). Further, the growth in the assay on NCI-H522 lung is -7.45% (active); in the assay on A549/ATCC NSCLC, -19% (active); in the assay on 786-0 renal, -70.6% (active); in the assay on COLO 205 colon it was -20.1% (active).
Consider `CCOc1cccc(Nc2nc(N)nc3[nH]c4ccc(O)cc4c23)c1`, for which the growth is 68.5% in the assay with NCI-H23 lung; 79.5% with NCI-H226 lung; 65.1% in the assay with NCI-H322M lung; 61.7% with HOP-62 NSCLC; 82% in the assay with NCI-H460 lung; 25.9% in the assay with HOP-92 NSCLC. For the same compound, the growth was 49.2% in the assay on NCI-H522 lung, 46.6% in the assay on A549/ATCC NSCLC, 52.8% with 786-0 renal and 96.9% in the assay on COLO 205 colon.
As to `O=C(NCCNc1nccc(-c2c(-c3cccc(O)c3)nc3sccn23)n1)Nc1cc(C(F)(F)F)cc(C(F)(F)F)c1`, the growth with NCI-H23 lung was 90.9%; in the assay on NCI-H226 lung it was 101%; in the assay on NCI-H322M lung, 87%; in the assay with HOP-62 NSCLC, 118%; in the assay with NCI-H460 lung it was 51.8%; with HOP-92 NSCLC, 74.4%. The growth in the assay with NCI-H522 lung was 69.5%; in the assay on A549/ATCC NSCLC it was 57.7%; with 786-0 renal, 82%; in the assay with COLO 205 colon, 45.1%.
Consider `CC(C)CNCC(O)COc1ccc(C(C)(C)c2ccc(OCC(O)CNCC(C)C)cc2)cc1` (stereo not given), for which the growth with NCI-H23 lung is 84.4%; in the assay on NCI-H226 lung, 88.2%; with NCI-H322M lung, 81.3%; in the assay with HOP-62 NSCLC, 64.3%; in the assay on NCI-H460 lung it was -22.2% (active); with HOP-92 NSCLC it was 20.2%. Also, the growth was 26.4% with NCI-H522 lung, 37.5% in the assay on A549/ATCC NSCLC, 26.1% in the assay with 786-0 renal and -65.8% (active) with COLO 205 colon.
Take `O=c1c2ccccc2sc2c(NCCN3CCOCC3)nc3ccccc3c12`: the growth was 68% in the assay with NCI-H23 lung; 59.2% with NCI-H226 lung; 104% in the assay with NCI-H322M lung; 52% in the assay on HOP-62 NSCLC; 27.3% in the assay on NCI-H460 lung; 24.8% in the assay on HOP-92 NSCLC. Further, the growth in the assay with NCI-H522 lung is 63.1%; in the assay with A549/ATCC NSCLC, 43.1%; in the assay with 786-0 renal, 48.5%; in the assay on COLO 205 colon it was 21.9%.
`C=C1C(=O)O[C@H]2[C@H]1CC/C(COC(=O)c1ccc3ccccc3c1)=C\CC[C@@]1(C)O[C@@H]21`: the growth with NCI-H23 lung was 2.6% (active); in the assay on NCI-H226 lung, -82.3% (active); in the assay on NCI-H322M lung, 45%; in the assay with HOP-62 NSCLC, -29.2% (active); with NCI-H460 lung it was 8.67% (active); with HOP-92 NSCLC, -73.3% (active). In addition, the growth was -77.3% (active) in the assay on NCI-H522 lung, -52.7% (active) with A549/ATCC NSCLC, -85.1% (active) with 786-0 renal and -71.1% (active) in the assay with COLO 205 colon.
As for `COc1cc2c(/C=C3/C(=O)Nc4ccc(O)cc43)c(Cl)n(Cc3cc(OC)c(OC)c(OC)c3)c2cc1C`, the growth was 41.9% in the assay on NCI-H23 lung; 65.5% in the assay on NCI-H226 lung; 48.8% in the assay on NCI-H322M lung; 40.1% in the assay on HOP-62 NSCLC; 4.32% (active) in the assay on NCI-H460 lung; -5.18% (active) in the assay on HOP-92 NSCLC. Besides, the growth is 0.662% (active) with NCI-H522 lung, 16.3% in the assay on A549/ATCC NSCLC, 15.8% in the assay with 786-0 renal and 4.15% (active) in the assay on COLO 205 colon.
Take `COc1cc(/C=C/C(=O)c2c(C)[n+]([O-])c3ccccc3[n+]2[O-])ccc1O`: the growth in the assay on NCI-H23 lung was 95.5%; with NCI-H226 lung, 98.5%; in the assay on NCI-H322M lung it was 99.4%; in the assay on HOP-62 NSCLC it was 125%; in the assay on NCI-H460 lung, 91.4%; with HOP-92 NSCLC, 42.2%. In addition, the growth in the assay on NCI-H522 lung was 71%; in the assay on A549/ATCC NSCLC it was 103%; in the assay with 786-0 renal, 62.4%; in the assay on COLO 205 colon, 121%.
With `CCNc1cc(S(=O)(=O)O)ccc1C`, the growth in the assay with NCI-H23 lung is 103%; in the assay with NCI-H226 lung, 103%; in the assay with NCI-H322M lung, 112%; in the assay on HOP-62 NSCLC it was 90.8%; in the assay on NCI-H460 lung, 112%; with HOP-92 NSCLC, 104%. For the same compound, the growth was 93.3% in the assay with NCI-H522 lung, 81.3% in the assay with A549/ATCC NSCLC, 99.8% with 786-0 renal and 92.8% in the assay on COLO 205 colon.
